# Compound activity (PubChem BioAssay)
# In the library only some 3.3% were active in any assay of this set; here they are far more common.
# Anthrax LF prot – Bacillus anthracis LF protease inhibitors, primary screen, biochemical, multiplex microsphere, MLPCN library; inhibition, % at 10 µM; AID 588501, 2011; 360,000 compounds, 0.12% hits; Lethal factor (Bacillus anthracis), P15917; multiplex microsphere protease cleavage assay; further: plate controls were buffer without enzyme for full effect and enzyme alone for no effect
# Autofluor counter – counter-screen for toxin protease inhibitors: compound fluorescence; compound autofluorescence counterscreen, microsphere flow cytometry; active compounds read high; fluorescence intensity (concentration not given with the values); 360,000 compounds, 3.1% hits; AID 624483; in the data active means fluorescence intensity above about 16000; inconclusive means no clear call, values can overlap the other calls
# PriA SSB inh – inhibitors of Klebsiella pneumoniae PriA binding to SSB C-terminal tail, primary screen, biochemical, AlphaScreen | PriA–SSB C-terminal tail interaction (Klebsiella pneumoniae) | AlphaScreen SSBct-PriA binding, biotinylated peptide | inhibition, % at 33 µM | 430,000 compounds, 0.6% hits | AID 1272365, 2023; in the data active means inhibition mostly above about 37%, no sharp cut-off; inactive means mostly below about 20%;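 further: plate controls were negative control peptide for no effect and reference peptide for full effect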
# BoNT A protease – BoNT/A light chain protease inhibitors, primary screen, biochemical, flow cytometry, MLPCN library | multiplex microsphere protease substrate cleavage | inhibition, % at 10 µM | 360,000 compounds, 0.17% hits | AID 588499, 2011; further: plate controls were buffer without enzyme for full effect and enzyme alone for no effect
# MazEF act – activators of E. coli MazEF toxin-antitoxin RNase, primary screen, biochemical, fluorescence, uHTS. activation, % at 20 µM. FAM/BHQ RNA-DNA oligo cleavage fluorescence, 5 h. Endoribonuclease toxin MazF (Escherichia coli (strain K12)), P0AE70. 350,000 compounds, 0.32% hits. AID 504720, 2011; in the data active means activation above about 50%
# Target sequence (P0AE70 whole entry, looked up): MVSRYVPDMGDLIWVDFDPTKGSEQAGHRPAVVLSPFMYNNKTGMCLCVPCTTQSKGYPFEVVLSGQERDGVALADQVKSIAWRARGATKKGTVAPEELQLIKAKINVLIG
# BoNT-F LC inh – BoNT/F light chain protease inhibitors, primary screen, biochemical, flow cytometry, MLPCN library; Botulinum neurotoxin type F light chain protease (Clostridium botulinum); Multiplex microsphere protease cleavage assay; inhibition, % at 10 µM; 360,000 compounds, 0.22% hits; AID 588497, 2011; in the data active means inhibition above about 35%, passing the limit was not always enough; inconclusive means no clear call, values can overlap the other calls; further: plate controls were buffer without enzyme for full effect and enzyme alone for no effect
# * marks the source's active call; other numbers are inactive results; i = inactive; ? = inconclusive; . = not tested or not shown. Unless noted, no stated cut-off is given here; in the data, active means inhibition above about 30%; inconclusive means no clear call, values can overlap the other calls; inactive means below that.
SMILES,Anthrax LF prot,Autofluor counter,PriA SSB inh,BoNT A protease,MazEF act,BoNT-F LC inh
Cc1ccc(C)c(S(=O)(=O)NCC(=O)Nc2sc3c(c2C(N)=O)CCC(C)C3)c1 (centres undefined),0,2585,-14,0,56*,6
COC(=O)[C@H](Cc1ccccc1)NC(=O)N1CCN(Cc2ccccc2)CC1,1,23718*,4,0,1,-2
CCOc1ccccc1-c1nc(CN2CCN(C(=O)c3ccco3)CC2)c(C)o1,-1,5496,-6,0,1,-1
O=C(Nc1nc(-c2ccccn2)cs1)C1=COCCO1,.,.,106*,.,.,.
COc1ccnc2c1c(=O)n(Cc1cccc3ccccc13)c(=O)n2C,.,.,0,.,.,.
CC#CCCCC(=O)Nc1cccc(C(=O)O)c1,-4,19921*,-11,6,-2,7
Cc1ccc(OC(=O)c2ccncc2)c(C)c1,-13,3621,-3,0,5,47*
COc1nc(N)c(S(=O)(=O)c2ccccc2)cc1C#N,0,22871*,-5,?,-22,1
CCOC(=O)Cn1nc(C)n(-c2ccc(C)cc2)c1=O,-1,22478*,1,2,1,4
COC(=O)c1ccccc1OP1(=O)COc2ccccc2OC1,-1,22712*,0,?,-5,-3
CCOC(=O)C(C)Sc1cc(CS(=O)(=O)c2ccccc2)nc(-c2ccccc2)n1 (centres undefined),-3,20917*,-11,?,-7,6
CCOC(=O)c1cccnc1SCc1cc(=O)n2ccccc2n1,1,7574,-11,1,0,-2
Cc1cc2cc(C#N)c(SCC(=O)Nc3nonc3C)nc2cc1C,-3,4417,-9,1,63*,-2
C=CCn1c(=O)c2ccc(C(=O)N[C@@H](C)CC)cc2n2c(=O)[nH]nc12,.,.,1,.,.,.
S=C(Nc1cccc(Cl)c1)N1CCOCC1,-2,22806*,4,1,2,2
COC(=O)Cn1c(=O)n(Cc2nc(-c3ccccc3)no2)c(=O)c2ccccc21,.,.,-12,.,.,.
CCCSc1nc(C)c(C(C)=O)cc1C#N,-6,2073,0,-1,3,-11
O=c1ccc(-c2ccc3c(c2)OCO3)nn1Cc1nc(-c2ccc3c(c2)OCO3)no1,.,.,-7,.,.,.
Cc1ccc(C(=O)N2CCN(c3ccc(NC(=S)NC(=O)Cc4ccccc4)cc3)CC2)cc1,-3,22933*,12,1,-4,-4
O=C(CSc1ncn[nH]1)N1CCCCC1,-4,4675,-1,1,0,8
CC1(C)CC(=O)C(C=NCCCn2ccnc2)=C(O)C1,-1,21981*,-9,1,2,2
Cc1ccccc1OCC(=O)N(Cc1ccc(N(C)C)cc1)C1CCS(=O)(=O)C1 (centres undefined),2,23914*,15,-1,4,-4
O=C(CN1C(=O)C2(OCCO2)c2ccccc21)c1ccc(Cl)cc1,-3,16345*,-7,?,0,0
Cc1nn(-c2cc(N3CCCCC3)ccc2[N+](=O)[O-])c(=O)c2ccccc12,2,21077*,-18,?,-1,0
CCOc1ccc2nc(N(CCCn3ccnc3)C(=O)c3cccs3)sc2c1,.,.,40*,.,.,.
Cc1nc2ccc3nc(NC(=O)c4ccc5c(c4)OCCO5)sc3c2s1,2,9400,-11,1,-38,3
Cn1c(SCc2ccc(Br)cc2)nnc1-c1ccncc1,-7,7231,-2,0,3,-10
